Data reported in PubChem BioAssay (EPA / NIEHS).
Values joined by “and” are separate entries in the source; they are usually repeats but may differ in a detail not shown here. Equal entries are not always repeated. Where a structure was tested more than once in an assay, its records may differ in their call. Active and inactive are the calls of the source. The calls were made as follows: active = hit-call score of the fitted dose curve at least 0.9, where 1 is the maximum; inactive = score below 0.9.

Assays:
[1] = ATG_E_Box_CIS: Attagene CIS-FACTORIAL HepG2 Assay for human Enhancer Box (E-box) (AID 2282936); settings: HepG2 E-box cis-reporter transcription, actives raise or lower the signal
Procedure, shortened: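 Cells: HepG2 (human liver), transient MRTU transfection. Exposure 24 h. RNA → oligo(dT) RT → PCR → 6-FAM label → HpaI → CE. Activity fitted both directions relative to DMSO.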

[2] = ATG_M_61_CIS: Attagene CIS-FACTORIAL HepG2 Assay for M61 Transcription Factor (Internal Marker) (AID 2282937); settings: HepG2 Attagene CIS-FACTORIAL M61 internal marker reporter; actives raise or lower the signal
Procedure, shortened: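 HepG2 cells transiently transfected with multiplexed cis-promoter reporter units reporting endogenous transcription factor activity, measured 24 h after dosing. Reporter mRNA quantified by RT-PCR and capillary electrophoresis; bidirectional fit against DMSO baseline.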

[3] = ATG_EGR_CIS: Attagene CIS-FACTORIAL HepG2 Assay for human Early Growth Response 1 (EGR1) (AID 2282938); settings: HepG2 Attagene CIS-FACTORIAL EGR reporter mRNA; actives raise or lower the signal
Procedure, shortened: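 HepG2 cells transiently transfected with cis-element-driven multiplexed reporter units, dosed for 24 h. EGR1-element reporter mRNA quantified by RT-PCR, 6-FAM labelling, HpaI digestion and capillary electrophoresis; bidirectional fit versus DMSO.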

[4] = ATG_M_19_CIS: Attagene CIS-FACTORIAL HepG2 Assay for M19 Transcription Factor (Internal Marker) (AID 2282939); settings: HepG2 Attagene CIS-FACTORIAL M19 internal marker reporter; actives raise or lower the signal
Procedure, shortened: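 Internal marker readout, fitted in both directions against DMSO, from HepG2 cells carrying transfected cis-element reporter constructs; RT-PCR and capillary electrophoresis of reporter mRNA after 24 h exposure.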

[5] = ATG_ERE_CIS: Attagene CIS-FACTORIAL HepG2 Assay for Estrogen Response Element (ERE) (AID 2282940); settings: HepG2 ERE cis-reporter, Attagene RNA transcript; actives raise or lower the signal
Procedure, shortened: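 After 24 h compound treatment, RNA from transfected HepG2 cells was reverse-transcribed, reporter cDNA PCR-amplified, FAM-labelled, HpaI-cut and resolved by capillary electrophoresis. ERE-driven cis reporter transcripts reflect endogenous factors; gain or loss scored against DMSO.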

[6] = ATG_Ets_CIS: Attagene CIS-FACTORIAL HepG2 Assay for human Erythroblast Transformation Specific (ETS) (AID 2282941); settings: HepG2 ETS cis-reporter transcription, actives raise or lower the signal
Procedure, shortened: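 HepG2 cells transfected with multiple cis-regulated reporter units measuring endogenous ETS-driven transcription, 24 h after dosing. Reporter mRNA quantified by RT-PCR with capillary electrophoresis; bidirectional fit relative to DMSO.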

[7] = target: Hepatocyte nuclear factor 3-beta (Homo sapiens) (UniProt Q9Y261); assay: ATG_FoxA2_CIS: Attagene CIS-FACTORIAL HepG2 Assay for human Forkhead box A2 (FOXA2) (AID 2282942); settings: HepG2 cis-reporter transcription factor activity, 24 h; actives raise or lower the signal
Procedure, shortened: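 HepG2 transiently transfected with a multiplexed cis-promoter reporter library read endogenous FOXA2 activity. After 24 h compound exposure, reporter mRNA was quantified by RT-PCR, HpaI digestion and capillary electrophoresis. Bidirectional fit against DMSO.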

[8] = ATG_FoxO_CIS: Attagene CIS-FACTORIAL HepG2 Assay for human Forkhead box O (FoxO) (AID 2282943); settings: HepG2 Attagene cis-reporter, FoxO element, mRNA; actives raise or lower the signal
Procedure, shortened: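 Human hepatoma HepG2 cells carry transiently introduced reporter transcription units controlled by cis promoter elements. Chemical treatment lasted 24 h, and mRNA signal was compared with DMSO.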

[9] = ATG_GATA_CIS: Attagene CIS-FACTORIAL HepG2 Assay for human GATA Binding Protein (AID 2282944); settings: HepG2 GATA cis-element reporter, Attagene multiplex mRNA; actives raise or lower the signal
Procedure, shortened: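 Reporter transcripts from a GATA cis-regulated unit, among multiplexed reporters in transfected HepG2 cells, were measured by RT-PCR with capillary electrophoresis after 24 h dosing. Induction or loss scored relative to DMSO.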

[10] = ATG_GLI_CIS: Attagene CIS-FACTORIAL HepG2 Assay for human Zinc Finger Protein GLI1 (AID 2282945); settings: HepG2, Attagene cis-factorial reporter mRNA, GLI element; actives raise or lower the signal
Procedure, shortened: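 Bidirectional curve fits relative to DMSO, using reporter mRNA levels from RT-PCR plus capillary electrophoresis. Cells were HepG2 transiently carrying cis-regulated reporter constructs, harvested 24 h after dosing.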

[11] = ATG_GRE_CIS: Attagene CIS-FACTORIAL HepG2 Assay for human Glucocorticoid Response Elements (GRE) (AID 2282947); settings: HepG2 GRE cis-reporter, Attagene multiplex mRNA; actives raise or lower the signal
Procedure, shortened: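 Transient MRTU transfection of human HepG2 liver cells; cis-regulated reporters report endogenous factors. 24 h dosing → RNA isolation → RT-PCR → 6-FAM primer extension → HpaI cut → CE fragment analysis. Bidirectional fit, DMSO negative control.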

[12] = ATG_ISRE_CIS: Attagene CIS-FACTORIAL HepG2 Assay for human Interferon Regulatory Factor 1 (IRF1) binding to an Interferon-Stimulated Response Element (ISRE) (AID 2282948); settings: HepG2 ISRE cis-reporter (Attagene), mRNA transcription readout; actives raise or lower the signal
Procedure, shortened: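 Transiently transfected HepG2 cells carrying cis-element reporter units, dosed 24 hours. Reporter mRNA quantified by RT-PCR, fluorescent primer extension, HpaI digestion and capillary electrophoresis. Bidirectional fitting relative to DMSO.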

[13] = ATG_M_32_CIS: Attagene CIS-FACTORIAL HepG2 Assay for M32 Transcription Factor (Internal Marker) (AID 2282949); settings: HepG2 Attagene cis-factorial M32 reporter, mRNA; actives raise or lower the signal;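 also: background control marker of the multiplexed CIS panel rather than a real target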
Procedure, shortened: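 HepG2 cells transiently transfected with multiplexed cis-regulated reporter units, dosed 24 h. Reporter mRNA quantified by RT-PCR, 6-FAM labelling, HpaI digestion and capillary electrophoresis; bidirectional fit vs DMSO.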

[14] = ATG_M_06_CIS: Attagene CIS-FACTORIAL HepG2 Assay for M06 Transcription Factor (Internal Marker) (AID 2282950); settings: HepG2 Attagene CIS-FACTORIAL M06 internal marker reporter; actives raise or lower the signal
Procedure, shortened: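 Serves as a background control readout. Transfected HepG2 exposed to compounds for 24 h, then reporter transcripts quantified by fluorescent RT-PCR and capillary electrophoresis. Both directions fitted against DMSO baseline.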

[15] = target: Hypoxia-inducible factor 1-alpha (Homo sapiens) (UniProt Q16665); assay: ATG_HIF1a_CIS: Attagene CIS-FACTORIAL HepG2 Assay for human Hypoxia Inducible Factor 1 (HIF1A) (AID 2282951); settings: HepG2 Attagene cis-factorial HIF1a reporter transcription; actives raise or lower the signal
Procedure, shortened: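 HepG2 cells transiently transfected with multiple cis-regulated reporter transcription units measure endogenous transcription factor activity. After 24 h exposure, reporter mRNA is quantified by RT-PCR with 6-FAM labelling, HpaI digestion and capillary electrophoresis. Bidirectional fitting against DMSO.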

[16] = target: Hepatocyte nuclear factor 6 (Homo sapiens) (UniProt Q9UBC0); assay: ATG_HNF6_CIS: Attagene CIS-FACTORIAL HepG2 Assay for human Hepatocyte Nuclear Factor 6 (HNF6) (AID 2282952); settings: HepG2 Attagene cis-factorial HNF6 reporter transcription; actives raise or lower the signal
Procedure, shortened: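 Multiplexed mRNA reporter assay in transfected HepG2; 24 h dosing; RT-PCR plus capillary electrophoresis fluorescence; DMSO-referenced bidirectional curve fitting.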

[17] = target: Heat shock factor protein 1 (Homo sapiens) (UniProt Q00613); assay: ATG_HSE_CIS: Attagene CIS-FACTORIAL HepG2 Assay for human Heat Shock Transcription Factor 1 (HSE) (AID 2282953); settings: HepG2 HSE cis-reporter, Attagene RNA transcription; actives raise or lower the signal
Procedure, shortened: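 Endogenous transcription factor activity in transiently transfected HepG2, read as reporter mRNA by RT-PCR with fluorescent capillary electrophoresis after 24 h. Gain or loss of signal fitted versus DMSO baseline.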

[18] = ATG_MRE_CIS: Attagene CIS-FACTORIAL HepG2 Assay for human Metal Responsive Element (MRE) (AID 2282954); settings: HepG2 MRE cis-reporter transcription, Attagene multiplex; actives raise or lower the signal
Procedure, shortened: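 Transient MRTU transfection of HepG2 (FuGene 6); 24 h dosing; total RNA → oligo(dT) RT, PCR, 6-FAM primer extension, HpaI cut, CE. Bidirectional fit vs DMSO.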

[19] = target: Paired box protein Pax-6 (Homo sapiens) (UniProt P26367); assay: ATG_Pax6_CIS: Attagene CIS-FACTORIAL HepG2 Assay for human Paired Box 6 (PAX6) (AID 2282956); settings: HepG2 CIS-FACTORIAL PAX6 reporter transcription, RNA readout; actives raise or lower the signal
Procedure, shortened: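 HepG2 cells transiently transfected with cis-promoter-driven multiplexed reporter units sensing endogenous transcription factor activity; 24 h chemical exposure. Reporter mRNA quantified by RT-PCR, 6-FAM labelling, HpaI digestion and capillary electrophoresis; bidirectional fit versus DMSO baseline.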

[20] = ATG_PBREM_CIS: Attagene CIS-FACTORIAL HepG2 Assay for human Phenobarbital-responsive Enhancer Module (PBREM) (AID 2282955); settings: HepG2 PBREM cis-reporter, Attagene multiplexed transcription; actives raise or lower the signal
Procedure, shortened: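 HepG2 cells transiently transfected with multiple cis-regulated reporter units measure endogenous transcription factor activity; 24 h compound exposure. Reporter mRNA quantified by RT-PCR, fluorescent labelling, HpaI digestion and capillary electrophoresis; bidirectional fit versus DMSO.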

Measured: AC50

Chain of Heat shock factor protein 1 (Homo sapiens) (Q00613 whole entry, looked up): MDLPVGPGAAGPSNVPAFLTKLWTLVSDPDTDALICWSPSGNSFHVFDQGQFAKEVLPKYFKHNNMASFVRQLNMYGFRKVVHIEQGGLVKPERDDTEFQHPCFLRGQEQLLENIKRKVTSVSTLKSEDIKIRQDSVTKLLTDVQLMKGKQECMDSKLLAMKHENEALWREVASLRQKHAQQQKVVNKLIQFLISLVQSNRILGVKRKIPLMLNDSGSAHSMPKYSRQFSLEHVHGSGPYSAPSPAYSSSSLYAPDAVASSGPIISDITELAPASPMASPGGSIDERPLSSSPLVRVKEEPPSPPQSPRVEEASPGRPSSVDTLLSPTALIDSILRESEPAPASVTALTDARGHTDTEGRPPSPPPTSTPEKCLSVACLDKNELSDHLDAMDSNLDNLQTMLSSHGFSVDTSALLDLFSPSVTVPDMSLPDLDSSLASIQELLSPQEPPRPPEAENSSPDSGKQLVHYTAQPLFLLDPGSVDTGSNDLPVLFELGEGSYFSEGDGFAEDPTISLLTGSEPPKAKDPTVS
Chain of Hepatocyte nuclear factor 6 (Homo sapiens) (Q9UBC0 whole entry, looked up): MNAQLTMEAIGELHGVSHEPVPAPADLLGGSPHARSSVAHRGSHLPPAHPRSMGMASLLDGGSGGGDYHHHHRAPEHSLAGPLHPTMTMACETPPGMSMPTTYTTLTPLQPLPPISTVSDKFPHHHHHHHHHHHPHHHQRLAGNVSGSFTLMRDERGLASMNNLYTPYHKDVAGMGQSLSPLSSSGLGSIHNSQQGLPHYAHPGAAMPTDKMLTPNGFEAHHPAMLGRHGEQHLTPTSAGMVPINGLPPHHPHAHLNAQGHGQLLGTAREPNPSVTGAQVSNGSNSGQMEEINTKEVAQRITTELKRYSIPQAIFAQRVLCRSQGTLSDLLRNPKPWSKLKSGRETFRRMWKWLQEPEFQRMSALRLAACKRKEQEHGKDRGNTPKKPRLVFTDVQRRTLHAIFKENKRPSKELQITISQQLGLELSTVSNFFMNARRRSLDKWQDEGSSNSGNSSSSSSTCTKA
Chain of Hepatocyte nuclear factor 3-beta (Homo sapiens) (Q9Y261 whole entry, looked up): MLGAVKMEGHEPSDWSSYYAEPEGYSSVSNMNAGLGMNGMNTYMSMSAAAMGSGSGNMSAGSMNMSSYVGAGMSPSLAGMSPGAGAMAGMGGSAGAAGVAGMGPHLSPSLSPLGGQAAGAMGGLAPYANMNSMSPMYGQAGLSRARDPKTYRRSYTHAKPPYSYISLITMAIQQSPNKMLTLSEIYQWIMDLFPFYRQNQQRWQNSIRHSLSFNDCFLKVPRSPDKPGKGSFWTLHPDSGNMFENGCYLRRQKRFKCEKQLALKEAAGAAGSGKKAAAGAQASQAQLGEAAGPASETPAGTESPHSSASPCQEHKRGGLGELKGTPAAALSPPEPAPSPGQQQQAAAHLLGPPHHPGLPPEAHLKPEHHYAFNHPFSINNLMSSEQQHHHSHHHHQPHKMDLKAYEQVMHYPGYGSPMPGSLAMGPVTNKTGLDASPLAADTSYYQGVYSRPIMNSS
Chain of Paired box protein Pax-6 (Homo sapiens) (P26367 whole entry, looked up): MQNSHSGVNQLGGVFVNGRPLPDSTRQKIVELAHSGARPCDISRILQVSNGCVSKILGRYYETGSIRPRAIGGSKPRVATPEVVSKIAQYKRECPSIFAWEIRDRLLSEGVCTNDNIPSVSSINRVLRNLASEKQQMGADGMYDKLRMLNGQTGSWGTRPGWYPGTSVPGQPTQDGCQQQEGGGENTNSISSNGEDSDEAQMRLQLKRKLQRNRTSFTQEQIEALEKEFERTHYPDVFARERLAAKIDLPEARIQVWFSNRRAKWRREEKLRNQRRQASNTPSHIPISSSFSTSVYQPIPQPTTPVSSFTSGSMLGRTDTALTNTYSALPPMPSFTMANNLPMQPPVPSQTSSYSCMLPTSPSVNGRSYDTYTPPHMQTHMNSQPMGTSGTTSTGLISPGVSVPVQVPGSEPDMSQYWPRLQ
Chain of Hypoxia-inducible factor 1-alpha (Homo sapiens) (Q16665 whole entry, looked up): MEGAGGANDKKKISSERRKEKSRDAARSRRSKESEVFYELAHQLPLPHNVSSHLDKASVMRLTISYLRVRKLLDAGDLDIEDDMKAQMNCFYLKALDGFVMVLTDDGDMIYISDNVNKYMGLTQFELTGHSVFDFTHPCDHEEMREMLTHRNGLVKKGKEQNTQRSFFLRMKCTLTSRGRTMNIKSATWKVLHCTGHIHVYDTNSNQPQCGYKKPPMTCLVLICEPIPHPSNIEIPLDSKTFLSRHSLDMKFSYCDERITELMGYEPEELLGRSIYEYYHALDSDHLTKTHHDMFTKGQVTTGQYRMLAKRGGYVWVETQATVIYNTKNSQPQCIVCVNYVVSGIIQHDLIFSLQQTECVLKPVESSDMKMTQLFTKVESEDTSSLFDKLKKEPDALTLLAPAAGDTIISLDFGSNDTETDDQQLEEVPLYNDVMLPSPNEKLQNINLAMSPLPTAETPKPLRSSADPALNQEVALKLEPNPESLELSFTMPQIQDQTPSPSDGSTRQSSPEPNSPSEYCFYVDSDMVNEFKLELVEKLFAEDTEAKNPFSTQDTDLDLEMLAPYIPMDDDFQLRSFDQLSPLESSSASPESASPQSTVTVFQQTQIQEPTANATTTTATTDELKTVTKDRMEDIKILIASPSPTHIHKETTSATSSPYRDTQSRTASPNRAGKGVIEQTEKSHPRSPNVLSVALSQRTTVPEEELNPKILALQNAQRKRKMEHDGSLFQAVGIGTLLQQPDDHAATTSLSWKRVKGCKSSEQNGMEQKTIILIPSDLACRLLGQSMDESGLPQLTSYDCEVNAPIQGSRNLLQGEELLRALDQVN

CCSC(=O)N(CC)C1CCCCC1
not listed: [20]
inactive: all other assays above

Cc1cc2c3c(c1)C(c1ccccc1)=N[C@@H](NC(=O)c1ccncc1)C(=O)N3CC2
active: [3] 42.8 µM | [6] 153 µM | [12] 102 µM | [15] 72.4 µM | [18] 77.1 µM | [20] 3.47 µM | [19] 100 µM
not listed: [11]
inactive: all other assays above

CC(c1ccc(O)cc1)(c1ccc(O)cc1)c1ccc(O)cc1
active: [1] 14.7 µM | [3] 12.8 µM | [5] 95.5 nM | [12] 16.1 µM | [15] 13.8 µM | [16] 18.6 µM | [18] 13.5 µM | [19] 11.1 µM
inactive: all other assays above

O=C(O)C(F)(F)C(F)(F)C(F)(F)C(F)(F)C(F)(F)C(F)(F)C(F)(F)C(F)(F)C(F)(F)F
inactive: [1] | [3] | [4] | [5] | [6] | [7] | [8] | [9] | [10] | [11] | [13] | [14] | [15] | [16] | [17] | [20]
active: [1] 88.6 µM | [3] 42.9 µM and 22.2 µM | [12] 48.2 µM and 33.8 µM and 90.4 µM | [13] 78.3 µM | [15] 26.6 µM | [16] 58.9 µM | [17] 50.3 µM and 50 µM | [18] 49.2 µM and 42.6 µM and 22.6 µM | [19] 49 µM and 33 µM and 54.8 µM

CC(C)(c1ccccc1)c1ccc(O)cc1
inactive: [1] | [3] | [4] | [6] | [7] | [8] | [9] | [10] | [11] | [12] | [13] | [14] | [15] | [16] | [17] | [18] | [20] | [19]
active: [3] 48.7 µM | [5] 435 nM [middle of 4 runs] | [9] 52.1 µM | [10] 55.4 µM | [11] 51.3 µM | [15] 52.5 µM and 12.7 µM | [17] 54.7 µM | [18] 33.4 µM and 52.1 µM and 43.1 µM | [20] 33.4 µM | [19] 52.3 µM and 39.5 µM
